A number with no mark means an inactive call. Inconclusive results are not listed. Entries that show only a call come without a potency. Active and inactive are the calls of the source. Unless noted, calls follow the shape of the full dose curve.
Experiments:
[1] = Nuclear factor erythroid 2-related factor 2/antioxidant responsive element (Nrf2/ARE) small molecule agonists: qHTS cell viability counter screen in human keratinocytes (AID 1919968; active = well fitted curve in the direction sought with a large enough effect in the repeat runs; an effect the other way counts as inactive or inconclusive; also: nearly all actives have a fitted effect of over 55% in size; also: potency is read from the fitted curve at half-maximal effect)
Procedure, shortened: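 HaCaT ARE reporter line, 1,500 cells/well; 5 h settle, 37 C/5% CO2; cpd in DMSO pinned; 23 h exposure; CellTiter-Fluor, 1 h; fluorescence.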

[2] = Nuclear factor erythroid 2-related factor 2/antioxidant responsive element (Nrf2/ARE) small molecule agonists: luciferase reporter gene qHTS assay in human keratinocytes (AID 1919969); also: nearly all actives have a fitted effect of over 35% in size
[3] = target: Gonadotropin-releasing hormone receptor (Homo sapiens) (UniProt P30968); test: Human gonadotropin-releasing hormone receptor (GnRHR) small molecule agonists, calcium flux assay in GnRHR-HEK293 cells (AID 1920063); also: nearly all actives have a fitted effect of over 35% in size
Procedure, shortened: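 GnRHR-HEK293, 1500 cells/well, 18 h 37 C/5% CO2; Ca dye 1 h 37 C; cpd pinned (DMSO), agonist mode; kinetic FL 480/540, 3 min, 1 s reads; 15 conc, n=3.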

[4] = target: KiSS-1 receptor (Homo sapiens) (UniProt Q969F8); test: Human kisspeptin (KISS1R) small molecule agonists, calcium flux assay in KISS1R-HEK293 cells (AID 1920064; active = well fitted curve in the direction sought with a large enough effect in the repeat runs; an effect the other way counts as inactive or inconclusive)
Procedure, shortened: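 Stable human KISS1R HEK293 line; 18 h plating, 37 C/5% CO2; calcium dye 1 h 37 C; compound pin transfer; kinetic fluorescence Ex/Em 480/540, 3 min.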

[5] = G protein-coupled receptor (GPCR) small molecule agonists, calcium flux assay: HEK293 wild type cell line counter screen (AID 1920065)
Procedure, shortened: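 Kinetic fluorescence at Ex/Em 480/540, recorded every second over 3 min, served as the read-out after compound addition. Each compound was tested at 15 concentrations in triplicate on cells pre-loaded with calcium dye for 1 h.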

[6] = p53 small molecule agonists, cell-based qHTS assay with rat liver microsomes (AID 1963578)
Procedure, shortened: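 Metabolic activation by rat liver microsomes and NADPH, each 0.5 mg/mL final, added right after compounds to p53RE-bla reporter cells (4,000/well, plated 5 h earlier). 16 h at 37 C, then LiveBLAzer substrate for 2 h at room temperature in the dark; fluorescence read-out.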

[7] = p53 small molecule agonists, cell-based qHTS assay with human liver microsomes: qHTS cell viability counter screen (AID 1963579); also: nearly all actives have a fitted effect of over 45% in size
Procedure, shortened: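 Metabolic activation used human liver microsomes and NADPH, both 0.5 mg/mL final, over 16 hours at 37 C on p53RE-bla cells (4,000/well). Cytotoxicity measured by CellTiter-Glo luminescence, 30 min at room temperature.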

[8] = p53 small molecule agonists, cell-based qHTS assay with rat liver microsomes: qHTS cell viability counter screen (AID 1963580); also: nearly all actives have a fitted effect of over 45% in size
Procedure, shortened: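 Intracellular ATP, by CellTiter-Glo luminescence, defines viability. HCT-116 p53RE-bla cells, 4,000 per well, were compound-treated in the presence of rat liver microsomes and NADPH for 16 h at 37 C.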

[9] = p53 small molecule agonists, cell-based qHTS assay: qHTS cell viability counter screen (AID 1963581); also: nearly all actives have a fitted effect of over 45% in size; also: potency is read from the fitted curve at half-maximal effect
Procedure, shortened: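 HCT-116 p53RE-bla cells, 4,000/well, plated 5 h before compound pin transfer; 16 h at 37 C; bla substrate 2 h RT; then CellTiter-Glo, 30 min RT, luminescence.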

[10] = target: Muscarinic acetylcholine receptor M1 (Homo sapiens) (UniProt P11229); test: Cholinergic receptor muscarinic 1 (CHRM1) small molecule antagonists, cell-based qHTS assay (AID 1963588); also: nearly all actives have a fitted effect of over 40% in size; also: potency is read from the fitted curve at half-maximal effect
Procedure, shortened: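 CHRM1-CHO calcium-flux assay, antagonist mode. Cells were seeded 18 h, dye-loaded 1 h at 37 C and given compound for 5 min at RT, then acetylcholine was added at 50nM. FDSS fluorescence was read 3 min; 15 concentrations, three runs.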

[11] = cAMP Responsive Elements (CRE) small molecule agonists, cell-based qHTS assay (AID 1963590)
Procedure, shortened: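 HEK 293T CRE-bla, 2,000 cells/well, 18 h preincubation 37 C/5% CO2; cpds (DMSO) pinned, 3 h; LiveBLAzer B/G FRET substrate, 2 h RT.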

[12] = cAMP Responsive Elements (CRE) small molecule antagonists, cell-based qHTS assay (AID 1963591; active = well fitted inhibition curve with a large enough effect in the signal ratio in the repeat runs, not every such curve was filed as active; the % refers to the signal ratio)
Procedure, shortened: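 Beta-lactamase reporter read by FRET substrate (LiveBLAzer B/G) after 2 h at room temperature. CRE-bla HEK293T cells had received compound plus 0.25 uM (final) NKH477 for 3 h at 37 °C.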

[13] = target: D(2) dopamine receptor (Homo sapiens) (UniProt P14416); test: Dopamine D2 receptor (DRD2) small molecule agonists, cell-based qHTS assay (AID 1963594); also: nearly all actives have a fitted effect of over 35% in size; also: potency is read from the fitted curve at half-maximal effect
Procedure, shortened: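 cAMP accumulation in DRD2-HEK293 cells measured by HTRF after 1 h detection; compounds added 10 min before NKH477 (200nM […]) forskolin-analogue stimulation, 30 min at room temperature, with Ro20-1724 present at 0.1 mM final.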

[14] = target: D(2) dopamine receptor (Homo sapiens) (UniProt P14416); test: Dopamine D2 receptor (DRD2) small molecule antagonists, cell-based qHTS assay (AID 1963595; active = well fitted inhibition curve with a large enough effect in the signal ratio in the repeat runs, with a control signal flat; the % refers to the signal ratio)
Procedure, shortened: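 Readout: HTRF cAMP, cAMP-d2 competing with cellular cAMP for anti-cAMP cryptate, read after 1 h. Cells: DRD2-HEK293. Conditions: 0.1 mM Ro20-1724, 12 nM quinpirole, 200 nM NKH477, 30 min RT.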

[15] = p53 small molecule agonists, cell-based qHTS assay (AID 1963582; active = well fitted activation curve with a large enough effect in the signal ratio in the repeat runs, not every such curve was filed as active; the % refers to the signal ratio)
Procedure, shortened: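 Reporter line: p53RE-bla. Pre-incubation 5 h, 37 C, 5% CO2; compound (DMSO, pin tool) 16 h, 37 C; B/G FRET substrate 2 h RT; fluorescence intensity read.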

[16] = target: 5-hydroxytryptamine receptor 2A (Homo sapiens) (UniProt P28223); test: 5-hydroxytryptamine receptor 2A (HTR2A) small molecule agonists, cell-based qHTS assay (AID 1963587); also: nearly all actives have a fitted effect of over 30% in size
Procedure, shortened: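 Kinetic calcium-flux fluorescence (2 min, 1 sec intervals) after compound addition in agonist mode. HTR2A-CHO cells were cultured 18 h, then dye-loaded 1 h at 37 C.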

[17] = target: Beta-2 adrenergic receptor (Homo sapiens) (UniProt P07550); test: Adrenergic beta2 receptor (ADRB2) small molecule antagonists, cell-based qHTS assay (AID 1963592); also: series mostly up to about 92 µM; nearly all actives have a fitted effect of over 50% in size
Procedure, shortened: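 Cells (CHO, stable ADRB2 overexpression) incubated 18-20hr at 37C; compounds added from DMSO; agonist mix (1nM isoproterenol, 100uM IBMX, 25uM Ro-20-1724) added; 0.5hr RT; d2-cAMP and anti-cAMP-cryptate added; 1hr RT; 665/615 nm read.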

[18] = target: Muscarinic acetylcholine receptor M1 (Homo sapiens) (UniProt P11229); test: Cholinergic receptor muscarinic 1 (CHRM1) small molecule agonists, cell-based qHTS assay (AID 1963589); also: nearly all actives have a fitted effect of over 35% in size
Procedure, shortened: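 Human M1 in stable CHO line; 18 h plating, 1 h dye load 37 C; cpd added (agonist mode); Ca2+ fluorescence kinetic read, 1 s intervals; 15 conc, 3 runs.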

[19] = target: 5-hydroxytryptamine receptor 2A (Homo sapiens) (UniProt P28223); test: 5-hydroxytryptamine receptor 2A (HTR2A) small molecule antagonists, cell-based qHTS assay (AID 1963586); also: nearly all actives have a fitted effect of over 45% in size
Procedure, shortened: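 Antagonist-mode intracellular calcium assay: DOI (4 nM) added after 5 min compound pre-incubation at room temperature to dye-loaded HTR2A-CHO cells. Fluorescence followed for 3 min, sampled every second.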

Sequence of D(2) dopamine receptor (Homo sapiens) (P14416 whole entry, looked up): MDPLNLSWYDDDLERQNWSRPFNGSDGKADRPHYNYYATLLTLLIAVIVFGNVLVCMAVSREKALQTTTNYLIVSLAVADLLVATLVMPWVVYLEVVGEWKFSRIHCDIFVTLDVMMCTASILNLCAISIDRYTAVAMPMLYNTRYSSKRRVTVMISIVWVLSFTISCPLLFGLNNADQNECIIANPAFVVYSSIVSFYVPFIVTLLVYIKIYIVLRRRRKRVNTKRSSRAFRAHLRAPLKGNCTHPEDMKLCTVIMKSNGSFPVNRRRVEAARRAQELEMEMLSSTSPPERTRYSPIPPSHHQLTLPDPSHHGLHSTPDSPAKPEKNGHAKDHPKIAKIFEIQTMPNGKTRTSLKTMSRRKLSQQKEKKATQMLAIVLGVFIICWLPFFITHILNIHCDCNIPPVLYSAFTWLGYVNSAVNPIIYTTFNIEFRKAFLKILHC
Sequence of Beta-2 adrenergic receptor (Homo sapiens) (P07550 whole entry, looked up): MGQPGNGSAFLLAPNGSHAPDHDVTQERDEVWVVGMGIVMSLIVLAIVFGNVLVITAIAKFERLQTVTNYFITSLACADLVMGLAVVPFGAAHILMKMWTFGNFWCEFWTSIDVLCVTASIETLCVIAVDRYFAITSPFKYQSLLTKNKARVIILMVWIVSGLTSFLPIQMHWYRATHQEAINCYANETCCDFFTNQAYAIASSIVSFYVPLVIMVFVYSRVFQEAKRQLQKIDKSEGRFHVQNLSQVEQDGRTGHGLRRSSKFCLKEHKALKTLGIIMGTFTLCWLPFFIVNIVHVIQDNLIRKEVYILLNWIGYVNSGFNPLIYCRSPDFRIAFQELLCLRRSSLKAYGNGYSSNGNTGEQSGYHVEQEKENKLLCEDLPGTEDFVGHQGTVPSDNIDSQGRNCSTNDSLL
Sequence of Gonadotropin-releasing hormone receptor (Homo sapiens) (P30968 whole entry, looked up): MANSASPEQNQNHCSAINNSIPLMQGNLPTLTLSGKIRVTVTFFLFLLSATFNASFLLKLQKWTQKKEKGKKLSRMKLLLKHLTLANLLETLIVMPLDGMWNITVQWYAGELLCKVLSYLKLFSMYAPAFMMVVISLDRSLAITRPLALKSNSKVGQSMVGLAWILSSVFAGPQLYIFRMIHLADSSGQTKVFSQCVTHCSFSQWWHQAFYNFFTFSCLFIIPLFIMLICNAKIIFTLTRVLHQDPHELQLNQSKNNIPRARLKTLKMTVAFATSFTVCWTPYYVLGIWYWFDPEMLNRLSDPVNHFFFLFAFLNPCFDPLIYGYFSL
Sequence of KiSS-1 receptor (Homo sapiens) (Q969F8 whole entry, looked up): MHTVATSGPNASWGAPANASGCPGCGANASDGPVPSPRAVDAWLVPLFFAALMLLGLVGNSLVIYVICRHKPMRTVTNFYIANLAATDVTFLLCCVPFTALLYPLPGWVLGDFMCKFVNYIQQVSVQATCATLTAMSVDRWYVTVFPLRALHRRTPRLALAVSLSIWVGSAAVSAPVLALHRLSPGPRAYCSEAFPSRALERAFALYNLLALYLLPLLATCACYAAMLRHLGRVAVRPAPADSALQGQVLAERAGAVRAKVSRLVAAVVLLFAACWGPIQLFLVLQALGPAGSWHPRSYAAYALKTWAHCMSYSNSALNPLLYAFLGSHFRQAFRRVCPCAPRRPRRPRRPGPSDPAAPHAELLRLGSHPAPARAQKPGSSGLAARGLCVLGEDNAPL
Sequence of Muscarinic acetylcholine receptor M1 (Homo sapiens) (P11229 whole entry, looked up): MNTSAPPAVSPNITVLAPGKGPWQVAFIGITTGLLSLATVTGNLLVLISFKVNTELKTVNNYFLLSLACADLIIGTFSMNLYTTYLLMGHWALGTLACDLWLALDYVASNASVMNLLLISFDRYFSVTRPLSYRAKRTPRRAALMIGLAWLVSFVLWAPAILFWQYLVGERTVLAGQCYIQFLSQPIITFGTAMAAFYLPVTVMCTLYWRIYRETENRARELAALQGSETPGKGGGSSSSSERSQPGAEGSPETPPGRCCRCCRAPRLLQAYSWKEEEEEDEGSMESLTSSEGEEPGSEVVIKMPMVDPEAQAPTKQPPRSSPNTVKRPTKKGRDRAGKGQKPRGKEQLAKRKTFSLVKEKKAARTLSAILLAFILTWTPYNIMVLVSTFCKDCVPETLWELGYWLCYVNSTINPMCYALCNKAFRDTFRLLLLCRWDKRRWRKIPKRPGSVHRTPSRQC
Sequence of 5-hydroxytryptamine receptor 2A (Homo sapiens) (P28223 whole entry, looked up): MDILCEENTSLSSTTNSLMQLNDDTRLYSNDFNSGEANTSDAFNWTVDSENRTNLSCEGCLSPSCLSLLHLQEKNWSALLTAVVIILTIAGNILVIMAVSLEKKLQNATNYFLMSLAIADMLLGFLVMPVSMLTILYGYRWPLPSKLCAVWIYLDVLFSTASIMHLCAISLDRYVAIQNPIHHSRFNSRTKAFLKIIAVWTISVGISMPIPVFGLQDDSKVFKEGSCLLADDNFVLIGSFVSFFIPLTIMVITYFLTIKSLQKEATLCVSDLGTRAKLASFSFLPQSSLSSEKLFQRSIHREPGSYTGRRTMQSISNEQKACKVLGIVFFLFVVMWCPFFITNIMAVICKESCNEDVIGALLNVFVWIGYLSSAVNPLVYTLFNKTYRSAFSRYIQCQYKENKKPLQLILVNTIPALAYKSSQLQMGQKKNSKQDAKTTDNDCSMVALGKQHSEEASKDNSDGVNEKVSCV

SMILES	Potency [1]	Potency [2]	Potency [3]	Potency [4]	Potency [5]	Potency [6]	Potency [7]	Potency [8]	Potency [9]	Potency [10]	Potency [11]	Potency [12]	Potency [13]	Potency [14]	Potency [15]	Potency [16]	Potency [17]	Potency [18]	Potency [19]
COc1cc(C[C@@H](C)N)c(OC)cc1Br	inactive	inactive	inactive	inactive	inactive	inactive	inactive	inactive	inactive	17.2 µM (active)	inactive	inactive	3.96 µM (active)	inactive	–	–	–	–	–
CC(C)[C@H](C(=O)OC(C#N)c1cccc(Oc2ccccc2)c1)c1ccc(OC(F)F)cc1 (stereo not given in full)	inactive	inactive	inactive	inactive	inactive	inactive	inactive	inactive	inactive	inactive	–	inactive	inactive	inactive	inactive	inactive	inactive	–	–
C#C[C@]1(O)C=C[C@H]2[C@@H]3CCC4=CC(=O)CC[C@@H]4[C@H]3CC[C@@]21CC	inactive	inactive	inactive	inactive	inactive	inactive	inactive	inactive	inactive	inactive	–	–	inactive	inactive	inactive	inactive	inactive	inactive	–
COc1cccc(C(=O)NN(C(=O)c2cc(C)cc(C)c2)C(C)(C)C)c1C	inactive	inactive	inactive	inactive	inactive	inactive	inactive	inactive	inactive	14.9 µM (active)	–	–	inactive	inactive	inactive	inactive	inactive	–	inactive
ClCCCN1CCN(c2cccc(Cl)c2)CC1	inactive	inactive	inactive	inactive	inactive	inactive	inactive	inactive	inactive	inactive	inactive	inactive	–	inactive	inactive	–	inactive	inactive	–
CC[C@H](C)[C@H]1O[C@]2(C=C[C@@H]1C)C[C@@H]1C[C@@H](C/C=C(\C)[C@@H](O[C@H]3C[C@H](OC)[C@@H](O[C@H]4C[C@H](OC)[C@@H](O)[C@H](C)O4)[C@H](C)O3)[C@@H](C)/C=C/C=C3\CO[C@@H]4[C@H](O)C(C)=C[C@@H](C(=O)O1)[C@]34O)O2	16.1 µM (active)	inactive	inactive	inactive	inactive	inactive	inactive	inactive	19.1 µM (active)	–	–	–	inactive	–	–	–	–	–	–
CC(C)CBr	inactive	inactive	inactive	inactive	inactive	inactive	inactive	inactive	inactive	–	inactive	inactive	inactive	inactive	inactive	inactive	–	inactive	inactive

— PubChem BioAssay (Tox21)
